# Most compounds without a hit are left out; they make up all but 1.5% or so of the library.
# ABHD5-PLIN5 inh = blocks binding of human ABHD5 to perilipin-5 | Split G. princeps luciferase complementation, luminescence, 4 h | 360,000 tested, 0.78% active | inhibition, % at 4 µM | Q00G26+Q8WTS1;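 active means inhibition above the mean inhibition across every tested compound plus 3 SD, cut at about 22% in these data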;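 further: 0% = DMSO only wells and the 100% control is not disclosed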
# NTR1 agonist = activates human neurotensin receptor 1 | P30989 | NTR1-U2OS beta-arrestin-GFP spot imaging, agonist mode | activation, % at 20 µM | 330,000 tested, 0.17% active | AID 493036;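 active means activation at or above 40% of the spot to cytoplasm intensity ratio, with at least 20 cells analyzed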;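 further: 0% = DMSO without peptide and 100% = 100 nM NTR1 peptide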
# Target sequence (P30989 whole entry, looked up): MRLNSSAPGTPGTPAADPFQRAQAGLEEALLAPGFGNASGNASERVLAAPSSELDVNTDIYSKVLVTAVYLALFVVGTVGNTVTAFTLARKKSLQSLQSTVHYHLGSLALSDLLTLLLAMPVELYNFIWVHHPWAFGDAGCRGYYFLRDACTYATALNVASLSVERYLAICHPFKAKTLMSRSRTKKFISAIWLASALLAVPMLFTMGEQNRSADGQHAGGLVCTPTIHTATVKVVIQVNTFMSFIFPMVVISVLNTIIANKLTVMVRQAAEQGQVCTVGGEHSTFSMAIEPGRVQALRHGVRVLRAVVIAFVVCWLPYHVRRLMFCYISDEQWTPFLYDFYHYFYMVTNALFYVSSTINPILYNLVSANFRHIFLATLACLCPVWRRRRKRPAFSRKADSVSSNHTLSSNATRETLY
# TLR4-MyD88 BLA = TLR4-MyD88 interaction inhibition in cells | O00206+Q99836 | HeLa CL3-4 TLR4/MyD88 BLA complementation, FRET ratio | 200,000 tested, 0.18% active | inhibition, % at 8.4 µM; in the data active means inhibition above about 25%;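 further: 0% = vehicle and 100% = reference inhibitor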
# B2AR ag = activates human beta-2 adrenergic receptor causing internalization; P07550; Am2.2-beta2AR cells, FAP receptor internalization, flow cytometry; response, % (concentration not given with the values); 340,000 tested, 0.43% active;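 active means response above a set limit, near 3 SD of response in nonfluorescent compounds, cut at about 42% in these data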
# NOD2 RIPK2 PPI = blocks binding of human NOD2 to RIPK2; CHO BLA complementation NOD2-RIPK2, CCF4 ratio; inhibition, % at 4.98 µM; O43353; 360,000 tested, 0.38% active; in the data active means inhibition above about 21%;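 further: 0% = vehicle only and 100% = reference blocker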
# TLR9-MyD88 block = inhibitors of human TLR9-MyD88 binding. Q9NR96+Q99836. CHO BLA complementation TLR9-MyD88, CCF4 FRET ratio. AID 504734. inhibition, % at 4.98 µM. 340,000 tested, 0.21% active;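 active means inhibition above the mean over all tested compounds plus 3 SD, cut at about 21% in these data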;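 further: 0% = DMSO only wells and 100% = clavulanate BLA inhibitor control wells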
# ABHD5-PLIN5 conf = confirmation of human ABHD5-PLIN5 interaction inhibitors | 2,200 tested, 67% active | biochemical ABHD5-PLIN5 interaction, luminescence | AID 651612 | inhibition, % at 4 µM | shares compounds with ABHD5-PLIN5 inh; in the data active means inhibition above about 23%;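 further: 0% = DMSO vehicle wells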
# HNF4 counter = active in HNF4 split-luciferase counter-screen for ABHD5-PLIN5 inhibitors; shares compounds with ABHD5-PLIN5 inh; HNF4 dimerization, luminescence, biochemical; inhibition, % at 4 µM; 2,200 tested, 77% active;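 active means mean inhibition across replicate wells exceeding the computed hit threshold, cut at about 13% in these data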;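 further: light from luciferase halves that rejoin when HNF4 fusion proteins dimerize; 0% = DMSO only wells and the 100% control is not given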
# NOD2 RIPK2 conf = NOD2-RIPK2 interaction inhibition confirmed; shares compounds with NOD2 RIPK2 PPI; CHO cells, NOD2-RIPK2 BLA complementation, CCF4 FRET; inhibition, % at 4.98 µM; 1,200 tested, 70% active;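 active means mean inhibition across replicates above a set limit taken from the earlier primary screen, cut at about 21% in these data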;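 further: 0% = DMSO-only wells and the high end = clavulanate BLA-blocked wells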
# NOD2 BLA counter = counter-screen for NOD2-RIPK2 interaction inhibitors: BLA reporter; 1,200 tested, 57% active; AID 624371; CHO BLA reporter, CCF4 FRET ratio, counterscreen; shares compounds with NOD2 RIPK2 PPI; inhibition, % at 4.98 µM;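 active means mean inhibition above the low-control mean inhibition plus three low-control SD, cut at about 11% in these data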;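 further: 0% = DMSO only wells and 100% = clavulanate high control wells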
# An asterisk follows results filed as active; · = no result given.
SMILES,ABHD5-PLIN5 inh,NTR1 agonist,TLR4-MyD88 BLA,B2AR ag,NOD2 RIPK2 PPI,TLR9-MyD88 block,ABHD5-PLIN5 conf,HNF4 counter,NOD2 RIPK2 conf,NOD2 BLA counter
O=C1N/C(=C/c2ccc(N3CCOCC3)o2)C(=O)N1c1cccc(Cl)c1,69.7*,5.9,11.2,17.7,33.4*,11.0,70.8*,99.8*,21.8*,8.6
CC(C)(C)OC(=O)NCCCCCc1cn(CC(=O)NCCCCCCCCCCC(=O)N2CCN(C(=O)OC(C)(C)C)CC2)nn1,-2.9,3.4,·,4.7,0.1,1.7,·,·,·,·
COC(=O)c1sccc1-n1cc2c(c1-c1ccccc1)c(=O)n(C)c(=O)n2C,-4.1,·,·,·,-2.6,·,·,·,·,·
COc1ccc(-c2cc(C(F)(F)F)nc(S(C)(=O)=O)n2)cc1,48.4*,17.4,14.6,35.1,32.5*,16.8,67.2*,91.1*,42.4*,1.6
CC(=O)c1cccc(Nc2nc(-c3sc(N)nc3C)cs2)c1,-0.5,-0.2,·,9.1,-7.7,-1.9,·,·,·,·
O=C(O)/C=C/C(=O)c1ccc2c(c1)CCc1ccccc1-2,94.8*,14.8,·,95.8*,11.5,11.7,104.3*,110.3*,·,·
CCOC(=O)C1CCN(Cc2cc(Cl)c3ccccc3c2O)CC1,65.9*,10.9,·,5.7,27.6*,4.0,19.6,55.2*,3.9,5.0
CN1CCN(c2ccc(-c3cccc4nccn34)cn2)CC1,-5.8,·,·,·,-5.1,·,·,·,·,·
O=[N+]([O-])c1ccc(Sc2ccncn2)c([N+](=O)[O-])c1,28.8*,·,·,·,24.4*,12.5,41.0*,41.2*,23.0*,-1.3
CC(C)CCN1C(=O)c2ccccc2C1c1nnnn1-c1ccc2c(c1)OCCO2 (centres undefined),-9.6,·,·,·,-12.3,·,·,·,·,·
CC(CN1CCN(CC(C)C(=O)c2ccccc2)CC1)C(=O)c1ccccc1 (centres undefined),-9.0,·,·,1.5,-2.0,-1.5,·,·,·,·
CC(C)CNc1ncnc2c1ncn2[C@H]1CN(Cc2ccc(C(=O)O)cc2)C[C@@H](CO)O1,12.7,·,·,·,-2.0,·,·,·,·,·
CC1(C(=O)NS(=O)(=O)c2ccc(Cl)cc2)CCN1C(=O)CCC1CCCC1 (centres undefined),-1.6,·,·,·,-6.3,·,·,·,·,·
O=S(=O)(Nc1ccc(C(O)(C(F)(F)F)C(F)(F)F)cc1)c1ccc(Cl)c2nonc12,42.0*,·,·,·,28.8*,·,51.4*,47.7*,31.9*,4.5
O=C(NCc1cccnc1)c1cc(C2CCCN(C(=O)c3cccc(O)c3)C2)on1 (centres undefined),8.4,·,·,·,-11.3,·,·,·,·,·
CC1C(=O)N(Cc2cn(Cc3ccco3)nn2)CCS(=O)(=O)N1Cc1ccc(-c2ccc(Cl)c(Cl)c2)cc1 (centres undefined),8.7,·,·,·,1.6,-5.6,·,·,·,·
CC1=C(C)CS(=O)N(S(=O)(=O)c2ccc(Cl)cc2)C1 (centres undefined),79.9*,1.2,0.2,-7.6,37.0*,9.4,93.0*,108.8*,28.8*,2.7
Cc1cc(NC(=O)CCCS(=O)(=O)c2nc(-c3cccs3)cc(C(F)(F)F)n2)no1,47.4*,15.7,23.1,39.4,67.6*,20.2,73.6*,100.2*,43.4*,15.2*
CCOc1cc(/C=C2\C(=O)ON=C2c2ccccc2)ccc1OC,-9.4,16.3,·,11.7,-4.3,-1.1,·,·,·,·
CCOC(=O)/C=C/S(=O)(=O)c1ccc(NC(C)=O)cc1,77.4*,9.0,10.7,15.5,22.0*,22.7*,78.2*,108.8*,54.2*,21.4*
ClC(Cl)(c1nnnn1-c1ccccc1)c1nnnn1-c1ccccc1,87.0*,·,-1.2,7.0,42.3*,12.3,74.1*,102.7*,42.2*,7.0
N#CC1C(=O)c2ccccc2C1c1ccccc1 (centres undefined),72.8*,·,·,5.1,48.1*,6.8,7.7,98.2*,-6.3,0.2
COc1cc2c(cc1OC)C(=O)N1[C@H]3c4cc(Cl)ccc4OC[C@@H]3[C@H](c3ccccc3)[C@]1(C)C(=O)N2,-10.8,0.5,·,7.6,-2.2,-6.6,·,·,·,·
COC(=O)c1ccc2nc(C3CCCCC3)c(Cc3cccc(Cl)c3)n2c1,-3.9,·,·,·,-11.4,·,·,·,·,·
CC(C)c1ccc(O)c(=O)cc1,-2.3,·,·,·,0.2,·,·,·,·,·
SMILES,ABHD5-PLIN5 inh,NTR1 agonist,TLR4-MyD88 BLA,B2AR ag,NOD2 RIPK2 PPI,TLR9-MyD88 block,ABHD5-PLIN5 conf,HNF4 counter,NOD2 RIPK2 conf,NOD2 BLA counter
CC1=C(CO)C(=O)OC([C@@H](C)C2CC[C@H]3C4C[C@H]5O[C@]56[C@@H](O)C=CC(=O)[C@]6(C)C4CC[C@]23C)C1 (some centres undefined),64.6*,·,·,21.7,46.9*,3.1,76.7*,76.6*,62.6*,7.0
COC(=O)CCS(=O)(=O)c1nc(-c2ccccc2)cc(C(F)(F)F)n1,51.0*,23.0,14.8,97.0*,44.4*,19.3,85.2*,104.7*,59.3*,13.3*
CCCNC(=O)C1(C)CCCN(Cc2cc(-c3ccccc3)nn2C)C1 (centres undefined),-14.4,·,·,·,4.5,·,·,·,·,·
CC(O)(c1ccccc1)c1nc(-c2ccncc2)cs1 (centres undefined),-3.9,·,·,·,-1.3,·,·,·,·,·
Cc1ccc(C)c(N2CCN(C(C(=O)NC3CCCC3)c3ccco3)CC2)c1 (centres undefined),4.7,·,·,·,16.9,·,·,·,·,·
COc1cc(C=C2C(=O)C=CC2=O)ccc1O,99.2*,·,·,·,65.6*,·,94.4*,107.6*,93.2*,30.3*
Cc1ccccc1N1C(=O)CC(Sc2nnc(-c3ccccc3)o2)C1=O (centres undefined),35.0*,-0.9,-6.7,15.9,43.1*,-4.9,59.8*,98.2*,34.4*,5.5
COC(=O)c1ccc2c(c1)C(C)(C)C(/C=C/c1ccc(OC)c(OC)c1OC)=[N+]2C,47.0*,38.1,14.7,57.1*,26.4*,2.1,101.3*,101.1*,87.7*,5.9
CC(C)Cc1nc2oc3c(Cl)ncnc3c2c2c1CCCC2,9.0,34.2,·,25.2,0.6,-3.6,·,·,·,·
CCOC(=O)C1CCCN(C(=O)c2ccc3ccccc3c2)CC1 (centres undefined),1.6,·,·,·,-7.4,·,·,·,·,·
CC(C)(C)OC(=O)N1CCCN(C(c2cc3ccccc3o2)c2nnnn2C(C)(C)C)CC1 (centres undefined),-6.8,·,·,·,-1.8,·,·,·,·,·
Cc1ccccc1N1CC(=O)N(c2ccccc2C)CC1=O,4.9,0.5,10.0,3.7,-13.2,1.0,·,·,·,·
COc1ccc(C(=O)/C=C2\C(=O)Nc3ccc(Br)cc32)cc1,85.5*,·,·,1.9,10.1,-6.7,97.5*,91.2*,·,·
